Records with an inconclusive call do not appear. Where a call stands in place of a potency, no number is given. Active and inactive are the calls of the source. Unless noted, calls follow the shape of the dose curve; as a rule, active = well fitted curve in the direction sought with a large enough effect; inconclusive = small, poorly fitted or top-dose-only effect, or another doubt; inactive = no such curve, though single readings can be large; an effect the other way counts as inactive or inconclusive.
How the values were obtained:
[1] = target: Ferritin light chain (Equus caballus) (UniProt P02791); experiment: qHTS Validation Assay for Identification of Novel General Anesthetics (AID 2323); also: series mostly up to about 77 µM
Method in brief: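 Competitive displacement of the profluorescent anesthetic 1-AMA (50% saturated, PBS) from 10 uM apoferritin, 10 min, room temperature. Activity is normalized 380/535 nm fluorescence; concentration-response fitted with a four-parameter Hill equation.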

[2] = target: ATP-dependent DNA helicase Q1 (Homo sapiens) (UniProt P46063); experiment: qHTS Validation Assay for Inhibitors of RecQ-Like Dna Helicase 1 (RECQ1) (AID 2353); also: potency is read from the fitted curve at half-maximal effect
Method in brief: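 50 nM RECQ1T1 preincubated 15 min with compound in Tris pH 8.0 buffer with MgCl2, DTT, Tween-20 and 2.5 ug/ml poly(dI-dC); started with 200 nM TAMRA/BHQ-2 forked duplex and 2 mM ATP. Unwinding read as fluorescence (525/598 nm), two reads 2 h apart.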

[3] = target: RecQ-like DNA helicase BLM (Homo sapiens) (UniProt P54132); experiment: qHTS Validation Assay for Inhibitors of Bloom's syndrome helicase (BLM) (AID 2364); also: potency is read from the fitted curve at half-maximal effect
Method in brief: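 50 nM BLM preincubated 15 min at room temperature with compound in pH 8.0 Tris buffer containing 2.5 ug/ml poly(dI-dC); started with 200 nM TAMRA/BHQ-2 forked duplex and 2 mM ATP (final). Unwinding read as TAMRA fluorescence increase, two reads 2 h apart.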

[4] = High Content Imaging Cell-Based qHTS for Inhibitors of the mTORC1 Signaling Pathway in MEF (Tsc2-/-, p53-/-) Cells (AID 2666);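 also: percent of cells scored positive for phospho-rpS6 Ser235/236 immunostaining by imaging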; also: potency is read from the fitted curve at half-maximal effect
Method in brief: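 Phospho-rpS6 (Ser235/236) immunofluorescence, normalized and scored as % positive cells using rapamycin and DMSO controls, was read in empty-vector Tsc2-/-, p53-/- MEFs after 24 h compound exposure at 37 C; propidium iodide counted cells.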

[5] = High Content Imaging Cell-Based qHTS for Inhibitors of the mTORC1 Signaling Pathway in MEF Cells (AID 2667); also: potency is read from the fitted curve at half-maximal effect
Method in brief: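 WT MEFs (Tsc2-/-, p53-/- re-expressing Tsc2), in DMEM + 10% FBS, were treated with compound for 24 h at 37 C. Cells were then fixed and stained for phospho-rpS6 Ser235/236 with propidium iodide as cell count. Values are % positive cells, with thresholds set against rapamycin-treated cells.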

[6] = Validation screen for small molecules that induce DNA re-replication in MCF 10A normal breast cells (AID 463097); also: nearly all actives have a fitted effect of over 60% in size; also: potency is read from the fitted curve at half-maximal effect
Method in brief: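 Read-out is Hoechst total nuclear intensity by fluorescence scanning imager, flagging increased high-DNA-content nuclei. Compounds were incubated with MCF 10A cells for 48 hr (37 C, 5% CO2) before 40 min staining.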

[7] = target: DNA polymerase III PolC-type (Bacillus subtilis (strain 168)) (UniProt P13267); experiment: qHTS Validation Assay for the Inhibitors of DNA Replication in Gram-Positive Bacteria (AID 485295); also: potency is read from the fitted curve at half-maximal effect
Method in brief: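 Double-stranded DNA product detected by PicoGreen fluorescence after EDTA quench. Compound incubated with B. subtilis holoenzyme (PolC, beta subunit, SSB, primase) before substrate addition; primed replication of M13Gori with dNTPs and NTPs at room temperature; DMSO defines 0% inhibition.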

[8] = target: Beta-2 adrenergic receptor (Homo sapiens) (UniProt P07550); experiment: qHTS validation assay of beta-arrestin-biased ligands of beta2-adrenergic receptor (AID 485366)
Method in brief: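 Luminescence from a tTA-responsive luciferase, induced when recombinant beta-arrestin is recruited to recombinant beta2-AR, served as the agonism signal. Cells were exposed to compound for 18 hr at 37 degrees C; titrations spanned up to 46 microM.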

[9] = Quantitative high throughput screen for delayed death inhibitors of the malarial parasite plastid, 96 hour incubation (AID 488745); also: nearly all actives have a fitted effect of over 70% in size; also: potency is read from the fitted curve at half-maximal effect
Method in brief: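 Growth of reporter-bearing P. falciparum in red cells is measured after 96 h with compound, covering two erythrocytic cycles. Luminescence from the integrated luciferase serves as the growth signal.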

[10] = Quantitative high throughput screen for delayed death inhibitors of the malarial parasite plastid, 48 hour incubation (AID 488752); also: nearly all actives have a fitted effect of over 65% in size; also: potency is read from the fitted curve at half-maximal effect
Method in brief: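 One parasite generation (48 h, 37 C, 5% CO2) of luciferase-reporter P. falciparum in erythrocytes is run with test compound; decreased luminescence indicates inhibited growth.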

[11] = target: Thioredoxin reductase 1, cytoplasmic (Rattus norvegicus) (UniProt O89049); experiment: qHTS Assay for Substrates of Mammalian Selenoprotein Thioredoxin Reductase 1 (TrxR1) (AID 488772);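 also: NADPH fluorescence in the first read after selenite addition and not the 8 min delta; series mostly up to about 57 µM; a drop in NADPH fluorescence below the no-compound background marks a TrxR1 substrate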
Method in brief: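 Quantitative HTS in Tris-HCl buffer at pH 7.5 with EDTA and Tween-20, using rat TrxR1, 400 uM NADPH and 400 uM selenite (final). A fall in initial NADPH fluorescence relative to background marked substrate behaviour.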

[12] = target: Flap endonuclease 1 (Homo sapiens) (UniProt P39748); experiment: qHTS Validation Assay for the Inhibitors of Human Flap endonuclease 1 (FEN1) (AID 488816); also: potency is read from the fitted curve at half-maximal effect
Method in brief: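 Human FEN1 (10 nM) preincubated 15 min at room temperature with compounds, then flap DNA substrate added at 50 nM final. Fluorescence read at 0 and 15 min; concentration-response fitted with four-parameter Hill equation.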

[13] = Cytometric Cell-Based qHTS for Inhibitors of the mTORC1 Signaling Pathway in MEF (Tsc2-/-, p53-/-) Cells (AID 2660);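 also: percent of cells above a phospho-rpS6 to PI ratio cutoff in each well; series mostly up to about 38 µM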
Method in brief: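 Percent of cells positive for normalized phospho-S6 staining is reported, with the cutoff set from rapamycin (7.5 nM) versus DMSO wells. Tsc2-/-, p53-/- MEFs received compound for 24 hrs.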

[14] = target: Ubiquitin carboxyl-terminal hydrolase 2 (Homo sapiens) (UniProt O75604); experiment: qHTS Validation Assay for Inhibitors of Ubiquitin-specific Protease USP2a Using CHOP2 as the Reporter (AID 463106)
Method in brief: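 USP2 core (10 nM final) was preincubated with compound 30 min at RT in pH 8.0 Tris/CaCl2/beta-ME/CHAPS buffer. Ub-CHOP2 and reporter substrate (25 nM final each) were then added, with fluorescence (Ex 485/Em 531) read after 60 min. Data were normalized to NEM full inhibition and fitted to concentration-response curves.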

[15] = target: Tumor susceptibility gene 101 protein (Homo sapiens) (UniProt Q99816); experiment: qHTS Validation Assay for Iinhibitors of HIV-1 Budding by Blocking the Interaction of PTAP/TSG101 (AID 485342; calls by dose curve)
Method in brief: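 Fluorescence polarization of 50 nM FITC-PTAP peptide bound to 10 uM Tsg101 binding domain was read after 20 min room-temperature incubation with compounds, in 10 mM HEPES pH 7.5, 0.15 M NaCl, 0.01% Tween 20.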

[16] = qHTS Validation Assay to Find Inhibitors of Chronic Active B-Cell Receptor Signaling (AID 485345; active = well fitted curve in the direction sought with a large enough effect in the main read-out, with a control signal flat, not every such curve was filed as active)
Method in brief: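 TMD8 ABC-DLBCL cells stably carrying doxycycline-inducible IkappaBalpha–green luciferase fusion plus unfused red luciferase; compounds 46 uM to 3 nM, 4 h at 37C with doxycycline. Corrected green/red luminescence ratio normalized to 10 uM MG-132 and basal cell wells; curves fitted.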

[17] = target: Thioredoxin reductase 1, cytoplasmic (Rattus norvegicus) (UniProt O89049); experiment: qHTS Assay for Inhibitors of Mammalian Selenoprotein Thioredoxin Reductase 1 (TrxR1) (AID 488773); details: Potency: inhibition;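 also: drop in NADPH fluorescence over an 8 min run after selenite addition; series mostly up to about 57 µM; nearly all actives have a fitted effect of over 40% in size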
Method in brief: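 Steps: enzyme (90 nM) plus NADPH (400 uM final), 5 min at ~22 deg C; compound added, 15 min; selenite (400 uM final) added; fluorescence followed for 8 min. Concentration-response curves derived from the normalized delta values.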

[18] = Cytometry Cell-Based qHTS for Inhibitors of the mTORC1 Signaling Pathway in MEF cells (AID 2668);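 also: Tsc2-/- p53-/- mouse embryonic fibroblasts stably re-expressing wild-type Tsc2; percent cells positive for phospho-rpS6 Ser235/236 relative to propidium iodide stain; series mostly up to about 38 µM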
Method in brief: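 Phospho-rpS6 (Ser235/236) immunofluorescence over PI signal, scored as % positive cells using thresholds from 7.5 nM rapamycin and DMSO wells, after 24 h compound exposure of WT-Tsc2-rescued Tsc2-/-, p53-/- MEFs. PI cell count recorded for viability.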

Sequence of Ubiquitin carboxyl-terminal hydrolase 2 (Homo sapiens) (O75604 whole entry, looked up): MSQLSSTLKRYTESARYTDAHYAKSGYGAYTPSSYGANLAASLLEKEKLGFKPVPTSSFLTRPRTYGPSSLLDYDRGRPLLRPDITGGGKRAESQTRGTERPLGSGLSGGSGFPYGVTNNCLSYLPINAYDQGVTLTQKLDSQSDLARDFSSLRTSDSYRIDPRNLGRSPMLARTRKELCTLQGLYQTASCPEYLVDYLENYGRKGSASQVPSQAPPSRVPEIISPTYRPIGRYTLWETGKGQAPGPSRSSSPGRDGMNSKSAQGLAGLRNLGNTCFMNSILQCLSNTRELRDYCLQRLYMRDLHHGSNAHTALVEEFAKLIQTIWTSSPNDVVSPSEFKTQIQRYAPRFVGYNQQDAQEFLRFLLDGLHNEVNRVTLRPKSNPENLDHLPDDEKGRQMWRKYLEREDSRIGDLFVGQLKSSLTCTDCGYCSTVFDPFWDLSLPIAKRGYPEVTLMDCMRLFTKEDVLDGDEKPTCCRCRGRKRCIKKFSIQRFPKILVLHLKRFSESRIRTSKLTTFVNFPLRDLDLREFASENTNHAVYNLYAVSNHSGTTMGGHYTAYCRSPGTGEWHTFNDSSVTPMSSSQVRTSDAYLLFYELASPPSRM
Sequence of Beta-2 adrenergic receptor (Homo sapiens) (P07550 whole entry, looked up): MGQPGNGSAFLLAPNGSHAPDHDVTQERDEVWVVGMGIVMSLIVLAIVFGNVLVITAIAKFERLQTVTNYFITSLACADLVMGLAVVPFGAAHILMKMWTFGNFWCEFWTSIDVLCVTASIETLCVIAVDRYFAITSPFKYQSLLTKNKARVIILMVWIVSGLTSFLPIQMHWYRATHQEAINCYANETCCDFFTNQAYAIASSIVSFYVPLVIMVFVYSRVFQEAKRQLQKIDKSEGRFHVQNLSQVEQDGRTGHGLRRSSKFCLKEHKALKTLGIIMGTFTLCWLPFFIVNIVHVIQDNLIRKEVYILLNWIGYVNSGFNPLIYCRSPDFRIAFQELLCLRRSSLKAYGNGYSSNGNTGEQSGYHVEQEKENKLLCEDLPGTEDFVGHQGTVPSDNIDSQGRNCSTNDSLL
Sequence of Thioredoxin reductase 1, cytoplasmic (Rattus norvegicus) (O89049 whole entry, looked up): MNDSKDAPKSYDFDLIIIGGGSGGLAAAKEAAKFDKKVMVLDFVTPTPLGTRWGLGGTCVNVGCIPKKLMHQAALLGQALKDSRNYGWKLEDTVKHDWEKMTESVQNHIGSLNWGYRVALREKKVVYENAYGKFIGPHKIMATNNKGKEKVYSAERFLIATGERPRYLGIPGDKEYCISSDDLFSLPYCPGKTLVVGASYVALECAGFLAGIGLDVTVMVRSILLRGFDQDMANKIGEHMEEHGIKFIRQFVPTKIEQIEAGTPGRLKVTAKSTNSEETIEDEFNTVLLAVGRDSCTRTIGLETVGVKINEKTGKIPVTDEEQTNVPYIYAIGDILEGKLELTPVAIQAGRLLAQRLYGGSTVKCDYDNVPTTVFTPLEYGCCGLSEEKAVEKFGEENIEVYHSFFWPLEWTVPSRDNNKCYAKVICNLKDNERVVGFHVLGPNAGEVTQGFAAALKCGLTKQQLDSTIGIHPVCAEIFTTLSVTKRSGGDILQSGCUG
Sequence of Ferritin light chain (Equus caballus) (P02791 2-175 limits assumed): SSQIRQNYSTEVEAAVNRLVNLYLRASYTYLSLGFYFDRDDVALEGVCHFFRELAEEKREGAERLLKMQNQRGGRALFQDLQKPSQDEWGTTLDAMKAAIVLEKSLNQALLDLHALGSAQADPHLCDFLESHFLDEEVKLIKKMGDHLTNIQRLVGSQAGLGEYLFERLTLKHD
Sequence of ATP-dependent DNA helicase Q1 (Homo sapiens) (P46063 whole entry, looked up): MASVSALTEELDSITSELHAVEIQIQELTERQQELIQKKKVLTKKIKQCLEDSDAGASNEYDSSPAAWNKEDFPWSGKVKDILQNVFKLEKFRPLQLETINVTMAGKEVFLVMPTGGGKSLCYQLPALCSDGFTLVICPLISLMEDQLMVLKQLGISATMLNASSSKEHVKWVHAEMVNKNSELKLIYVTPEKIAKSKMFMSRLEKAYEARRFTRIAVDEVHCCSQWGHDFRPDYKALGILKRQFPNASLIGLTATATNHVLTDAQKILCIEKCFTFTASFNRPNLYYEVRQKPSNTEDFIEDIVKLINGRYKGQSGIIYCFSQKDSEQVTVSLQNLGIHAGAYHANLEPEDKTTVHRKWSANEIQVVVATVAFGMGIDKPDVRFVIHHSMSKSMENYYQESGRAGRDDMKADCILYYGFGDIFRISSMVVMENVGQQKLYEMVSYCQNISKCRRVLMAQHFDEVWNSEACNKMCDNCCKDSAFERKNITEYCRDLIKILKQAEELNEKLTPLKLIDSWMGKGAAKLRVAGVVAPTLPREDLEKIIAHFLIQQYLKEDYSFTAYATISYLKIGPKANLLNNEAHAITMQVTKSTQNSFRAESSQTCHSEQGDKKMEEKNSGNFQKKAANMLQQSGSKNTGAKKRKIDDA
Sequence of Flap endonuclease 1 (Homo sapiens) (P39748 whole entry, looked up): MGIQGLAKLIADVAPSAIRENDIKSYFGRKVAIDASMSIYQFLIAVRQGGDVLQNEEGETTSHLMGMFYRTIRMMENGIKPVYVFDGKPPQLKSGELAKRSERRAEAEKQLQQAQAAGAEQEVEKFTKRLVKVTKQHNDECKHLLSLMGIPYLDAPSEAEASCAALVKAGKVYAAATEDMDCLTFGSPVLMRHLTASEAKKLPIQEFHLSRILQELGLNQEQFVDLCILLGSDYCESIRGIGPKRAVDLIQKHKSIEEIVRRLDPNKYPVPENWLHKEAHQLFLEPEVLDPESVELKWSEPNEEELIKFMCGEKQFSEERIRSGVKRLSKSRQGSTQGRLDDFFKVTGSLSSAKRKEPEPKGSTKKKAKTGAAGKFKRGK
Sequence of DNA polymerase III PolC-type (Bacillus subtilis (strain 168)) (P13267 whole entry, looked up): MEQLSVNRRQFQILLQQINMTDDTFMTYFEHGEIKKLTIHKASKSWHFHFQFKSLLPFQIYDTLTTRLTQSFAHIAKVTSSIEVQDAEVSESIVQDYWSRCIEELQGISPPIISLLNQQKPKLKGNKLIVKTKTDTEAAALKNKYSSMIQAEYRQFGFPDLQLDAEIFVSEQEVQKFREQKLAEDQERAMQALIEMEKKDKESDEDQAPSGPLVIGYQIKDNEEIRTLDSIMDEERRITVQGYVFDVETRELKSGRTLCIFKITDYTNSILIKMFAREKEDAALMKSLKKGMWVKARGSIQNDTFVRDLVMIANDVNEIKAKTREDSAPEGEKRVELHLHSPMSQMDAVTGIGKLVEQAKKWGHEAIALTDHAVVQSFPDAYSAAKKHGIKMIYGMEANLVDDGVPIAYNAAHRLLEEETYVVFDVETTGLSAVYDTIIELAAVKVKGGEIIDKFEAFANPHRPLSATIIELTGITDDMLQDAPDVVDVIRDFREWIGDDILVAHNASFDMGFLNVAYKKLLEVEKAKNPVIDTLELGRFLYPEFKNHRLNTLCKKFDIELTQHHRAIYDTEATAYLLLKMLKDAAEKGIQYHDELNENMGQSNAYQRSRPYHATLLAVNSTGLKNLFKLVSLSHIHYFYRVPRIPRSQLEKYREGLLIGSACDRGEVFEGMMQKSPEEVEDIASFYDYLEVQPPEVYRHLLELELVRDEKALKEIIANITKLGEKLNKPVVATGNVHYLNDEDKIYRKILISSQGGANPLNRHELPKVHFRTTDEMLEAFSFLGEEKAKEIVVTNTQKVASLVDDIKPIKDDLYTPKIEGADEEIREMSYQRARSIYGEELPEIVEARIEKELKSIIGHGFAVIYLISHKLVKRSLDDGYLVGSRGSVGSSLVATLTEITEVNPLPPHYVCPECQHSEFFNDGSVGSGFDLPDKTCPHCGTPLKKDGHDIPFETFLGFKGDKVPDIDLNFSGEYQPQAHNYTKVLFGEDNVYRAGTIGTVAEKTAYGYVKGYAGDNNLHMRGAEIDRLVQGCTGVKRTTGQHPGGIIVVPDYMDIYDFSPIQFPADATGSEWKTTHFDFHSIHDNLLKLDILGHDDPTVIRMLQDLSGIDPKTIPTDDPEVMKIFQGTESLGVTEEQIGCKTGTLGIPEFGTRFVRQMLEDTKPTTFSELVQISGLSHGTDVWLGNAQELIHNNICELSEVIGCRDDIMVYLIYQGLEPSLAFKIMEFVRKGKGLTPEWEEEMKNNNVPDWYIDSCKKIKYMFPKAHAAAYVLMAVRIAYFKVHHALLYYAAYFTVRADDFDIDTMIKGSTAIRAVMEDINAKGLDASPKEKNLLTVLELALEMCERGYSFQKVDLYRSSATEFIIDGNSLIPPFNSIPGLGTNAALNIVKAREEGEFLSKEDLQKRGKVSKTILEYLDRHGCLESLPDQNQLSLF
Sequence of Tumor susceptibility gene 101 protein (Homo sapiens) (Q99816 whole entry, looked up, the tested form may be a part): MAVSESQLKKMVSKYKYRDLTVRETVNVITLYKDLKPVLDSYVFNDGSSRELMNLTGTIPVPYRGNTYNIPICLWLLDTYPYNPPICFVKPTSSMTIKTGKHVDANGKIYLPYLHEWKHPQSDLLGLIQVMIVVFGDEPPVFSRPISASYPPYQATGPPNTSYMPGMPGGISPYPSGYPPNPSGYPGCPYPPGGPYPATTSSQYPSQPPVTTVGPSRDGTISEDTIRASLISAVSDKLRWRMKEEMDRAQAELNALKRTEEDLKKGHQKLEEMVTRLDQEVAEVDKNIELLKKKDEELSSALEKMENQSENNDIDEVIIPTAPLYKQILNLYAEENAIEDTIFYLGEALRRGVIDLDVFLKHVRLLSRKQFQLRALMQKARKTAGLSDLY

SMILES | outcome [1] | Potency [2] | Potency [3] | Potency [4] | Potency [5] | Potency [6] | Potency [7] | outcome [8] | Potency [9] | Potency [10] | outcome [11] | Potency [12] | outcome [13] | outcome [14] | outcome [15] | Potency [16] | Potency [17] | Potency [18]
CC(=O)[C@]1(O)Cc2c(O)c3c(c(O)c2[C@@H](O[C@H]2C[C@H](N)[C@H](O)[C@H](C)O2)C1)C(=O)c1ccccc1C3=O | inactive | 11.2 µM (active) | 12.6 µM (active) | 2.33 µM (active) | 0.414 µM (active) | inactive | 1.06 µM (active) | inactive | 3.29 µM (active) | 3.7 µM (active) | inactive | 26.7 µM (active) |  |  |  |  |  | 
NC(Cc1ccc(Cl)cc1)C(=O)O (centres undefined) | inactive | inactive |  | inactive | inactive | inactive | inactive | inactive | inactive | inactive |  | inactive | inactive | inactive | inactive | inactive | inactive | 
CCOC(=O)c1cnc2c(cnn2CC)c1NN=C(C)C | inactive | inactive |  | inactive | inactive | inactive | inactive | inactive | inactive | inactive | inactive | inactive | inactive |  | inactive | inactive | inactive | inactive
Fc1ccc(C(c2ccc(F)cc2)N2CCN(C/C=C/c3ccccc3)CC2)cc1 | inactive | inactive |  | inactive | inactive | 12.6 µM (active) | inactive | inactive | 10.4 µM (active) |  | inactive | inactive | inactive | inactive | inactive | inactive | inactive | 
CC(C)(C)NCC(O)c1cc(O)cc(O)c1 (centres undefined) | inactive | inactive |  | inactive | inactive | inactive | inactive |  | inactive | inactive | inactive | inactive | inactive | inactive | inactive | inactive | inactive | inactive
CCn1nc(C(=O)O)c(=O)c2cc3c(cc21)OCO3 | inactive | inactive |  | inactive | inactive | inactive | inactive | inactive |  | inactive |  |  | inactive | inactive | inactive | inactive |  | inactive
C[N+](C)(C)CCOC(N)=O | inactive | inactive |  | inactive | inactive | inactive | inactive | inactive | inactive | inactive | inactive | inactive | inactive | inactive | inactive | inactive | inactive | inactive
NC/C=C/C(=O)O | inactive | inactive |  | inactive | inactive | inactive | inactive | inactive | inactive | inactive |  | inactive | inactive |  | inactive | inactive |  | inactive
CCN(CC)CCNC(=O)c1cc(S(C)(=O)=O)ccc1OC | inactive | inactive |  | inactive | inactive | inactive | inactive | inactive | inactive | inactive | inactive | inactive | inactive | inactive | inactive | inactive | inactive | 
